FBW7 act: activators of human E3 ligase FBW7. Q969H0. AlphaScreen FBW7–phospho-cyclin E peptide binding, activator screen. normalized activity (activation), % at 26.1 µM. actives 0.13% (n = 650,000). AID 1259310; in the data active = normalized activity above about 1.9%;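 note: purified mutant Fbw7 with reduced substrate affinity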
Target sequence (Q969H0 whole entry, looked up): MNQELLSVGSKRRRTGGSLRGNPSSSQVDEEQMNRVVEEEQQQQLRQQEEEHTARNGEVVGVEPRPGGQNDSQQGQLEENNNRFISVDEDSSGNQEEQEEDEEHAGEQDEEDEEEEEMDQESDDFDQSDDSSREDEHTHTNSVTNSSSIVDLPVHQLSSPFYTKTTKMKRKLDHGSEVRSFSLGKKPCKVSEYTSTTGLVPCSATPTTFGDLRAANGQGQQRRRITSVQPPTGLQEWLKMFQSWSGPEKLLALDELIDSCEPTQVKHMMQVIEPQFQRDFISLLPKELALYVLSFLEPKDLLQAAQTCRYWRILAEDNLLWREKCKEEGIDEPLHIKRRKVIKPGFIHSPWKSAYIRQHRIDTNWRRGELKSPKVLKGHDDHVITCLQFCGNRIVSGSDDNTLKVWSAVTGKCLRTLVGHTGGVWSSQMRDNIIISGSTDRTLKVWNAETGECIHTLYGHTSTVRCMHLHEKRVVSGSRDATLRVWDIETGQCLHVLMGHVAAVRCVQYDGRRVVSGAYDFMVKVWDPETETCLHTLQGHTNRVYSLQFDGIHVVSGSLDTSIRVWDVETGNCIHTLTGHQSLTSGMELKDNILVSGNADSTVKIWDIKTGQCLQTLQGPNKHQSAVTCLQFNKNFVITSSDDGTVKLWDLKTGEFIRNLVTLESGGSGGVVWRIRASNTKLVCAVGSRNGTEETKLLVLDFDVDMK
GPR151 ag: human GPR151 activation | Q8TDV0 | PathHunter beta-arrestin GPR151 cells, luminescence | activation, % at 11.2 µM | actives 1% (n = 650,000) | AID 1508602; in the data active = activation above about 4.9%;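 note: 0% = median of compound wells and 100% = cells with positive control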
TEAD-YAP inh: TEAD-YAP interaction inhibition. HEK-TIYL cells, TEAD-Gal4/YAP UAS-luciferase luminescence. AID 1259422. actives 1.4% (n = 640,000). inhibition, % at 9.12 µM; in the data active = inhibition above about 32%;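 note: 0% = median of test compound wells and 100% = reference inhibitor wells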
MITF primary: inhibitors of human MITF | O75030 | AlphaScreen MITF homodimerization, bead proximity signal | inhibition, % at 2.6 µM | actives 0.91% (n = 650,000) | AID 1259374; in the data active = inhibition above about 50%;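 note: 0% = vehicle wells with protein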
Starred values were filed as active, the others as inactive. Only some compounds are listed: those with a hit (about 3.5% of all), similar ones and a draw of the others.

`Cc1ccc(CCC(=O)Nc2ccc(Cl)cn2)o1` gave FBW7 act 0, GPR151 ag -1, TEAD-YAP inh 41* and MITF primary 4.
Cc1cccc(/C=N/NC(=O)c2ccccn2)c1O was read as FBW7 act -2, GPR151 ag -6, TEAD-YAP inh 55* and MITF primary 13.
Screening CN(CC(O)c1ccccc1)C1CCC(=O)N(Cc2ccc(F)cc2F)CC1 (configuration not stated) returned FBW7 act 1, GPR151 ag 1, TEAD-YAP inh 0 and MITF primary 13.
O=C(Cc1ccc(Cl)cc1)NCc1cccs1 was read as FBW7 act 9.5*, GPR151 ag 2, TEAD-YAP inh 6 and MITF primary 13.
Screening CCOc1ccc(NC(=O)CSc2nc3ccccc3c(=O)n2NC(=O)c2ccccc2)cc1 returned FBW7 act 0, GPR151 ag -2, TEAD-YAP inh 2 and MITF primary -32.
Screening COCc1cc(C)nc2sc(C(=O)c3ccccc3)c(NC(=O)c3ccccc3)c12 returned FBW7 act 0, GPR151 ag 0, TEAD-YAP inh -4 and MITF primary 4.
O=C1NC(=S)N(c2ccccc2)C(=O)/C1=C\c1ccc([N+](=O)[O-])o1 was read as FBW7 act 0, GPR151 ag -1, TEAD-YAP inh 5 and MITF primary 80*.
For O=C(CN1CCN(CC(=O)c2ccc(O)c(O)c2)CC1)Nc1ccccc1Cl the results were FBW7 act 0, GPR151 ag 1, TEAD-YAP inh 7 and MITF primary 89*.
For CNC(=O)c1ccccc1Nc1cc(Nc2ccc(C(=O)N(C)C)cc2C)ncc1C(F)(F)F the results were FBW7 act 0, GPR151 ag 0, TEAD-YAP inh 73* and MITF primary -4.
Screening Cc1ccc(C(=O)Nc2ccc(Br)cn2)cc1[N+](=O)[O-] returned FBW7 act 0, GPR151 ag 0, TEAD-YAP inh -61 and MITF primary -7.
`CNC(=O)c1ccccc1Nc1cc(Nc2ccccn2)ncc1C(F)(F)F` gave FBW7 act 0, GPR151 ag 0, TEAD-YAP inh 83* and MITF primary -8.
`COc1ccccc1-c1c(C)nn2c(NCc3ccccc3)cc(C)nc12` gave FBW7 act 0, GPR151 ag -1, TEAD-YAP inh 1 and MITF primary 11.
Cc1cc(/C=C2\Sc3ccccc3N2C)cc(C)[n+]1N(C)C was read as FBW7 act 0, GPR151 ag 0, TEAD-YAP inh 78* and MITF primary 3.
`CC(=O)NS(=O)(=O)c1ccc(NC(=O)c2c(-c3ccccc3Cl)noc2C)cc1` gave FBW7 act 1.9*, GPR151 ag 1, TEAD-YAP inh -10 and MITF primary 13.
`CCC1=NN(C(=O)Cc2ccccc2)C(O)(c2ccc(OC)cc2)C1` (configuration not stated) gave FBW7 act 0, GPR151 ag -1, TEAD-YAP inh -15 and MITF primary 14.
CC1CCc2nc(NC(=O)c3ccco3)sc2C1 (configuration not stated) was read as FBW7 act 0, GPR151 ag -7, TEAD-YAP inh 74* and MITF primary -4.
For CC(=O)Nc1ccc(Nc2cc(C)nc3c(C)cc(C)cc23)cc1 the results were FBW7 act 0, GPR151 ag 0, TEAD-YAP inh 9 and MITF primary 1.
For NNC(=O)/C(=C/c1cccs1)NC(=O)c1ccccc1 the results were FBW7 act 0, GPR151 ag -1, TEAD-YAP inh 47* and MITF primary 0.
For Fc1ccccc1N1CCN(CC2CC3C=CC2C3)CC1 (configuration not stated) the results were FBW7 act 0, GPR151 ag 1, TEAD-YAP inh -9 and MITF primary 30.
`Cc1cc(NCc2cccc(C(F)(F)F)c2)nc(Oc2ccccc2)n1` gave FBW7 act 1, GPR151 ag 2, TEAD-YAP inh 67* and MITF primary 18.
c1ccc(C(c2nnnn2C2CCCC2)N2CCCCCC2)nc1 (configuration not stated) was read as FBW7 act -1, GPR151 ag 0, TEAD-YAP inh 13 and MITF primary 0.
Cc1cccc2sc(NC(=O)C(NS(=O)(=O)c3cccs3)c3ccccc3)nc12 (configuration not stated) was read as FBW7 act 0, GPR151 ag 2, TEAD-YAP inh 15 and MITF primary 7.
For CCC(C)Nc1c(-c2ccc(C)c(C)c2)c(=O)c1=O (configuration not stated) the results were FBW7 act 0, GPR151 ag 0, TEAD-YAP inh 52* and MITF primary -3.
O=C(O[C@@H]1Cc2c(O)cc(O)cc2O[C@@H]1c1cc(O)c(O)c(O)c1)c1cc(O)c(O)c(O)c1 was read as FBW7 act 0, GPR151 ag -1, TEAD-YAP inh 2 and MITF primary 77*.
CCOC(=O)c1c2c(n(C)c1CN(C)C)C(=O)C(=O)c1ccc(Br)cc1-2 was read as FBW7 act 0, GPR151 ag -2, TEAD-YAP inh 96* and MITF primary 8.
For O=[N+]([O-])c1cc(-c2cnc3ccccc3n2)ccc1N1CCCCCC1 the results were FBW7 act 1, GPR151 ag -1, TEAD-YAP inh 71* and MITF primary 15.
For CCc1ccc(C(=O)On2c(-c3ccc(C(C)(C)C)cc3)nc3ccccc3c2=O)cc1 the results were FBW7 act -1, GPR151 ag -1, TEAD-YAP inh 39* and MITF primary -6.
`O=[N+]([O-])c1ccccc1OCCOCCn1cncn1` gave FBW7 act 0, GPR151 ag 0, TEAD-YAP inh -3 and MITF primary 3.
COc1cc(/C=C/CN2CCC3(CC2)CC3C(=O)N(C)Cc2cscn2)ccc1O (configuration not stated) was read as FBW7 act 0, GPR151 ag 0, TEAD-YAP inh -4 and MITF primary 1.
Screening O=[N+]([O-])c1cccc(/C=N/Nc2ccccn2)c1O returned FBW7 act 0, GPR151 ag 4, TEAD-YAP inh 78* and MITF primary 94*.
`COc1ccc(/C=N/NC(=O)COc2ccc(Br)cc2OC)cc1` gave FBW7 act 0, GPR151 ag -1, TEAD-YAP inh -4 and MITF primary 15.
For Cn1c(=O)c2c(nc3n2CCN3c2ccc(OCc3cccc(Cl)c3)cc2)n(C)c1=O the results were FBW7 act 0, GPR151 ag 1, TEAD-YAP inh -3 and MITF primary -10.
Screening O=C(Nc1ncc([N+](=O)[O-])s1)c1ccc(Br)cc1 returned FBW7 act 0, GPR151 ag -8, TEAD-YAP inh 65* and MITF primary 0.
Screening CC(=O)NC(c1ccc(N(C)C)cc1)c1ccc2cccnc2c1O (configuration not stated) returned FBW7 act -2, GPR151 ag -1, TEAD-YAP inh 82* and MITF primary 59*.
Screening O=C(NCCOc1cccc2cccnc12)c1ccno1 returned FBW7 act 0, GPR151 ag 0, TEAD-YAP inh 6 and MITF primary 7.
